PubChem BioAssay (EPA / NIEHS)
Activity calls are given as the source filed them. The calls were made as follows: active = hit-call score of the fitted dose curve at least 0.9, where 1 is the maximum; inactive = score below 0.9.

The compounds below were run against X-box-binding protein 1 (Homo sapiens) (UniProt P17861) (assay: ATG_Xbp1_CIS: Attagene CIS-FACTORIAL HepG2 Assay for human X-box Binding Protein 1 (XBP1) (AID 2282972)). Settings: HepG2 XBP1 cis-element reporter, Attagene multiplex; actives raise or lower the signal.
Chain of X-box-binding protein 1 (Homo sapiens) (P17861 whole entry, looked up): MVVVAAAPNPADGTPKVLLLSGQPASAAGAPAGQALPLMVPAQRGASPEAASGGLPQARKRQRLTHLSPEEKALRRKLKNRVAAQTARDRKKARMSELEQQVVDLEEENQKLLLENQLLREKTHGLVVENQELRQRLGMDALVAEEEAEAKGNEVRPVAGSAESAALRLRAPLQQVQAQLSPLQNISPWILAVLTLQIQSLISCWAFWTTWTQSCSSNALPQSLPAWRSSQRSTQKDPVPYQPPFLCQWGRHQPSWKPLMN
Protocol: ATG_CIS is a cell-based, multiplexed-readout assay that uses HepG2, a human liver cell line, with measurements taken at 24 hours after chemical dosing in a 24-well plate.ATG_Xbp1_CIS is one of 52 assay component(s) measured or calculated from the ATG_CIS assay. It is designed to make measurements of mRNA induction, a form of inducible reporter, as detected with fluorescence intensity signals by Reverse transcription polymerase chain reaction (RT-PCR) and Capillary electrophoresis technology.Data from the assay component ATG_Xbp1_CIS was analyzed into 1 assay endpoint. This assay endpoint, ATG_Xbp1_CIS, was analyzed with bidirectional fitting relative to DMSO as the negative control and baseline of activity. Using a type of inducible reporter, measures of mRNA for gain or loss-of-signal activity can be used to understand the reporter gene at the transcription factor-level as they relate to the gene XBP1. Furthermore, this assay endpoint can be referred to as a primary readout, because this assay has produced multiple assay endpoints where this one serves a reporter gene function. To generalize the intended target to other relatable targets, this assay endpoint is annotated to the dna binding intended target family, where the subfamily is basic leucine zipper.
Human liver HepG2 cells are transiently transfected with multiple reporter transcription units (MRTUs) in 6-well plates using FuGene 6 reagent (Roche; 3 ml FuGene/1 mg DNA). The MRTU constructs are regulated by a cis-regulating element (promoter). […] A major difference between the CIS and TRANS system is that in CIS activities of endogenous TFs are measured, whereas the TRANS assay evaluates changes in activities of exogenous, chimeric NR-Gal4 proteins. […] At the end of 24 hour incubation, total RNA was isolated using TriZol reagent (Invitrogen). The isolated RNA is then reverse-transcribed using oligo(dT) primer and Mo-MLV reverse transcriptase (Invitrogen) with DNAse I (Ambion) treatment for 30 min. The one-tenth of the produced cDNA was amplified by PCR using Taq DNA polymerase (Invitrogen) and two reporter sequence-specific primers. The PCR products were fluorescently labeled by primer extension with 6-arboxyfluorescein (6-FAM) 5'-labeled reporter sequence-specific primer (2 min at 95 C, 20 s at 68 C and 10 min at 72 C) and these products were digested with 5U of HpaI (New England Biolabs) for 2h at 37 C. The fragments were purified using Qiaquick PCR columns (Qiagen), analyzed on an ABI 3130xL genetic analyzer (Applied Biosystems) with peak positions identified by using a set of X-rhodamine (ROX)-labeled MapMarker1000 molecular weight standards (BioVentures). The raw capillary electrophoresis data was processed using Attagraph software (Attagene).

Question: How did the outcome turn out when Cc1ccc([N+](=O)[O-])cc1N was run?
Answer: inactive

Question: CCCCC1C(=O)N(c2ccccc2)N(c2ccccc2)C1=O was tested. Which outcome did it give?
Answer: inactive

Question: For CCC(C)C(=O)OC (stereo not given), which outcome is on record?
Answer: inactive

Question: How did the outcome turn out when Nc1ccc(Cl)c(N)c1 was run?
Answer: inactive

Question: Which outcome does the source give for C=CC(=O)O[C@H]1C[C@@H]2CC[C@@]1(C)C2(C)C here?
Answer: inactive

Question: For CC1=CP(=O)(c2ccccc2)CC1 (stereo not given), which outcome is on record?
Answer: inactive

Question: Which outcome does the source give for C=C(C)OC(C)=O here?
Answer: inactive

Question: With CCc1cccc(C)c1N as the compound, how does the outcome read?
Answer: inactive

Question: How did the outcome turn out when CC(C)(C)C1CCC(=O)CC1 was run?
Answer: inactive

Question: With c1ccc2cnccc2c1 as the compound, how does the outcome read?
Answer: inactive

Question: Which outcome does the source give for O=C(O)C1CCC(C(=O)O)CC1 (stereo not given) here?
Answer: inactive

Question: With CCCCOC(=O)C(C)CC (stereo not given) as the compound, how does the outcome read?
Answer: inactive

Question: How did the outcome turn out when Nc1ncnc2nc[nH]c12 was run?
Answer: inactive

Question: For CC(=O)OC1CCCCC1, which outcome is on record?
Answer: inactive

Question: Which outcome does the source give for CCOC(=O)/C=C\C(=O)OCC here?
Answer: inactive

Question: How did the outcome turn out when CCC[Si](OC)(OC)OC was run?
Answer: inactive

Question: How did the outcome turn out when CCCCCCOc1ccc(N)cc1 was run?
Answer: inactive

Question: Which outcome does the source give for O=C(Cl)c1c(Cl)c(Cl)c(C(=O)Cl)c(Cl)c1Cl here?
Answer: inactive

Question: How did the outcome turn out when O=C1CCCCC1C1CCCCC1 (stereo not given) was run?
Answer: inactive

Question: CCCCOC(=O)CCC(C)=O was tested. Which outcome did it give?
Answer: inactive

Question: Which outcome does the source give for CC(C)COC(=O)CC(C(=O)OCC(C)C)S(=O)(=O)O (stereo not given) here?
Answer: inactive

Question: How did the outcome turn out when CC1=CC=C(C(C)C)CC1 was run?
Answer: inactive

Question: Nc1ccc(O)c([N+](=O)[O-])c1 was tested. Which outcome did it give?
Answer: inactive

Question: With Cn1cccc1 as the compound, how does the outcome read?
Answer: inactive

Question: For CN1CCN(C)CC1, which outcome is on record?
Answer: inactive

Question: CC1C(C)(C)C2=C(C(=O)CCC2)C1(C)C (stereo not given) was tested. Which outcome did it give?
Answer: inactive

Question: Which outcome does the source give for CCOC(=O)c1ccc(C)cc1 here?
Answer: inactive

Question: With CCN1CN(CC)CN(CC)C1 as the compound, how does the AC50 read?
Answer: 162 µM (active)

Question: With COc1ccc(-c2coc3cc(O)cc(O)c3c2=O)cc1 as the compound, how does the AC50 read?
Answer: 100 µM (active)

Question: How did the AC50 turn out when CCCCCC[C@@H](O)C/C=C\CCCCCCCC(=O)OCC(O)CO (stereo not given in full) was run?
Answer: 175 µM (active)

Question: Which outcome does the source give for C=CC(=O)NCOCCCC here?
Answer: inactive

Question: CCCCCCCCCCCC(=O)OCC was tested. Which outcome did it give?
Answer: inactive

Question: CO[Si](C)(C)OC was tested. Which outcome did it give?
Answer: inactive

Question: Which outcome does the source give for C=CC(C)(O)CC/C=C(\C)CC (stereo not given) here?
Answer: inactive

Question: Which outcome does the source give for O=C1CCCCCCCCCCCN1 here?
Answer: inactive

Question: CCCCCC1=CCCC1=O was tested. Which outcome did it give?
Answer: inactive

Question: Which AC50 does the source give for CCC1(C)C(=O)N(Cl)C(=O)N1Cl (stereo not given) here?
Answer: 47.1 µM (active)

Question: Which outcome does the source give for Nc1ccc(C(=O)O)cc1 here?
Answer: inactive

Question: For O=C(OCc1ccccc1)c1ccc(O)cc1, which AC50 is on record?
Answer: 147 µM (active)

Question: How did the outcome turn out when CC1OC(=O)C(C)OC1=O (stereo not given) was run?
Answer: inactive
